High-throughput results: PubChem, National Center for Advancing Translational Sciences (NCATS)
SW480 rerep = induces DNA re-replication in SW480 colon adenocarcinoma cells | Potency, µM (highest dose often 46.1 µM), without a hit: at the highest dose re-replication activation, actives largely listed as activators | 340,000 tested, 1.8% active | AID 624297 | SW480 DNA re-replication, Hoechst DNA content imaging, 48 h; further: % of control where 0% means no effect; nearly all actives have a fitted effect of over 55% in size
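SW480 cells exposed to compounds for 48 hr at 37 C, 5% CO2, then Hoechst-stained 40 min. Nuclear DNA content imaged by fluorescence scanning (405 nm excitation, 500-530 nm emission); re-replication scored as increased high-intensity nuclei.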
ELG1 genotoxic = inducers of genotoxicity in HEK293T ELG1-luciferase cells | HEK293T ELG1-luciferase reporter, luminescence, 16 h | Potency, µM (titrated, usually from 46 µM), for the others: at the highest dose activity change, positive = activation, hits mostly activators | 330,000 tested, 1.3% active; further: % of control where 0% means no effect; nearly all actives have a fitted effect of over 60% in size
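Genotoxicity was scored as increased ELG1-luciferase reporter signal, measured by ONE-Glo luminescence (30 min, room temperature). Compound or vehicle exposure of the HEK293T reporter cells lasted 16 hr at 37°C.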
ELG1 DNA repair = inhibitors of ELG1-dependent DNA repair in HEK293T cells; 330,000 tested, 2.3% active; HEK293T ELG1-luciferase reporter, luminescence, 16 h; DNA damage induced by 5-fluorouridine; Potency, µM (top dose mostly 46.1 µM), without a hit: at the highest dose activity change, negative = inhibition, usual class: inhibitors; further: on the % scale 0 is the no-effect control and ±100 the full control effect; nearly all actives have a fitted effect of over 55% in size
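Quantitative HTS, concentration-response format. 2,000 cells/well co-treated with 5-fluorouridine and compound, 16 hr in 5% CO2 at 37 °C; ONE-Glo luminescence read after 30 min.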
MCF10A rerep = DNA re-replication induction in MCF 10a cells | 350,000 tested, 2.9% active | MCF 10A DNA re-replication, Hoechst nuclear intensity, 48 h | Potency, µM (highest dose often 46.1 µM), for the others: top-dose activity, positive = re-replication, most hits filed as activators; further: % of control where 0% means no effect; nearly all actives have a fitted effect of over 50% in size
AT treatment = potential ataxia-telangiectasia treatment | Potency, µM (titrated, usually from 57.5 µM), for inactives: at the top dose activation, usual class: activators | 320,000 tested, 0.19% active | AID 485349 | F2112 A-T fibroblasts, KAP-1 phosphorylation AlphaLISA; neocarzinostatin DNA damage 30 min before lysis; further: % of control where 0% means no effect; nearly all actives have a fitted effect of over 45% in size
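ATM-like activity read as KAP-1 phosphorylation via AlphaLISA donor/acceptor antibody pairs after lysis and 6 hr at 25C. Cells were ATM-null patient fibroblasts (F2112, hTERT), dosed 60 min, then exposed to the DSB inducer NCS for 30 min.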
p53 reactivator = re-activators of mutant p53. H1299 p53-A138V BP100-luciferase reporter, luminescence, 24 h. Potency, µM (top dose mostly 92.2 µM), for inactives: at the top dose activity change, positive = activation, usual class: activators. 320,000 tested, 0.063% active; further: % of control where 0% means no effect; nearly all actives have a fitted effect of over 45% in size
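p53-null H1299 cells stably carrying temperature-sensitive p53-A138V and a BP100-luciferase reporter were pinned with compounds (4-point, 1:5 series) and held 24 hrs at 37 deg C. Luminescence was read 10 min after detection reagent.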
* hit, by the source's call; u = inconclusive; x = no result shown; [ ] = another dose, or the depositor's remark. Most compounds without a hit are left out; they make up all but 7.1% or so of the library. The call rests on the fitted dose curve; in most records, active means well fitted curve in the direction sought with a large enough effect; inconclusive means small, poorly fitted or top-dose-only effect, or another doubt; inactive means no such curve, though single readings can be large; an effect the other way counts as inactive or inconclusive. Potency means the concentration at half of the fitted maximal effect.

SMILES | SW480 rerep | ELG1 genotoxic | ELG1 DNA repair | MCF10A rerep | AT treatment | p53 reactivator
CC1=NNC(=O)/C1=C\c1cn(-c2ccccc2)nc1-c1ccc(Cl)cc1 | 11.6µM* | -20.2% | 9.2µM* | 3.66µM* | u | -15.6%
CCCNC(=O)c1ccccc1NS(=O)(=O)c1ccc(OC)c(OC)c1 | 1.6% | 1.5% | 7.1% | 14.2% | 1.5% | -0.1%
COc1ccc(CCNC(=O)CC2Nc3cc(C)c(C)cc3NC2=O)cc1OC (stereo unspecified) | 8.0% | -1.0% | -13.1% | 6.5% | 9.6% | 0.1%
O=[N+]([O-])c1ccc(/C=N/Nc2nc(NCc3ccccc3)nc(N3CCOCC3)n2)cc1 | -48.8% | -0.3% | 7.3µM* | 7.1% | 0.4% | 2.0%
O=C(Nc1nnc(SCc2ccccc2F)s1)C1=COCCO1 | -5.7% | 10.3µM* | u | 0.6% | -4.6% | 17.5%
O=C(Oc1cccc(OC(=O)c2ccco2)c1)c1ccco1 | -3.8% | -2.8% | 2.1% | 1.9% | 4.6% | x
COC(=O)c1ccc2nc(Nc3nc4c(F)cc(F)cc4s3)sc2c1 | 0.231µM* | u | u | 2.31µM* | 10.7% | -11.6%
CC(Cc1cccc(C(F)(F)F)c1)NCCOC(=O)c1ccccc1 (stereo unspecified) | -4.8% | 3.7% | -0.8% | -20.3% | -6.5% | 1.6%
Cc1ccc(C(=O)c2cc([N+](=O)[O-])ccc2N2CCN(C)CC2)cc1 | 10.3µM* | 1.0% | -10.6% | 16.4µM* | -11.3% | -1.5%
CN1CCN(c2nc(-c3ccccc3)c3cc(Cl)ccc3n2)CC1 | 7.94µM* | -4.3% | 7.1% | 3.98µM* | x | -0.6%
CC(=O)c1ccccc1NC(=O)COc1ccc(N(C)S(=O)(=O)c2ccc(C)c(C)c2)cc1 | 6.1% | 0.4% | u | 20.6µM* | 9.0% | -5.8%
O=C1CN(C(=O)c2ccccc2F)c2ccccc2N1 | -23.4% | 1.0% | 0.0% | -11.6% | 0.3% | -4.1%
CC[C@H](C)[C@H]1O[C@]2(CC[C@@H]1C)C[C@@H]1C[C@@H](C/C=C(\C)[C@H](O[C@@H]3C[C@H](OC)[C@H](O[C@@H]4C[C@H](OC)[C@@H](O)[C@H](C)O4)[C@H](C)O3)[C@@H](C)/C=C/C=C3\CO[C@@H]4[C@H](O)C(C)=C[C@@H](C(=O)O1)[C@]34O)O2 | -1.3% | x | x | u | x | x
CCCCN(C(=O)CSCC(=O)Nc1ccc(OC)cc1)c1c(N)n(CC(C)C)c(=O)[nH]c1=O | u | x | x | 8.5% | x | x
O=C(CN(c1ccccc1)S(=O)(=O)c1ccccc1)NCCSc1nc2ccccc2s1 | -0.1% | -5.9% | u | u | 0.8% | 3.0%
C=CCc1ccc(OCC(O)COCC)c(OC)c1 (stereo unspecified) | 0.2% | 18.4µM* | u | -4.8% | 2.1% | u
